Screening data deposited in PubChem by National Center for Advancing Translational Sciences (NCATS).
Sampled rows, rich in hits. Any-hit rate of the full collection: about 12%.
HP1b binding inh – HP1-beta chromodomain-methylated histone interaction inhibition; P83916; AlphaScreen HP1-beta / biotin-H3K9me3 peptide binding; Potency, µM (titrated, usually from 114 µM), for the others: top-dose activity change, negative = inhibition, actives largely listed as inhibitors; 390,000 compounds, 0.56% hits; further: nearly all actives have a fitted effect of over 70% in size
Target sequence (P83916 whole entry, looked up): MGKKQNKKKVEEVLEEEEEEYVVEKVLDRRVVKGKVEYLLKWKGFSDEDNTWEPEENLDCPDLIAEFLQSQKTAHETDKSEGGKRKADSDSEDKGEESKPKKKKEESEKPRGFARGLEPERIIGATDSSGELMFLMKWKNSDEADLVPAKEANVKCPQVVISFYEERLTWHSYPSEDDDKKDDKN
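AlphaScreen: HP1-beta (50 nM) preformed 30 min with biotin-H3(1-18)K9me3 peptide (50 nM) in PBS pH 7.4, 0.01% Tween-20. Compound added for 30 min at RT, then streptavidin donor/nickel chelate acceptor beads (10 ug/mL) for 30 min.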
JMJD2A Tudor inh – JMJD2A Tudor domain (human) inhibition. O75164. AID 504339. Potency, µM (series often up to 114 µM), inactives show at the highest dose activity change, negative = inhibition, hits mostly inhibitors. AlphaScreen JMJD2A-Tudor / H3K4me3 peptide binding. 390,000 compounds, 4.4% hits; further: on the % scale 0 is the no-effect control and ±100 the full control effect; nearly all actives have a fitted effect of over 50% in size
BAZ2B block – blocks human BAZ2B; AID 504333; 360,000 compounds, 4.4% hits; AlphaScreen BAZ2B-H3K14Ac peptide displacement; Q9UIF8; Potency, µM (doses to about 114 µM), without a hit: at the top dose activity change, negative = inhibition, most hits filed as inhibitors; further: on the % scale 0 is the no-effect control and ±100 the full control effect; nearly all actives have a fitted effect of over 60% in size
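AlphaScreen displacement: compounds (up to 110uM) incubated 30 min at room temperature with a preformed 50 nM BAZ2B/50 nM biotinylated H3K14Ac peptide complex in PBS pH 7.4 with Tween-20. Donor and acceptor beads at 10 ug/mL final added, 20 min light-protected before reading.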
Sfp inh – Sfp phosphopantetheinyl transferase inhibition. AID 1490. Q9F4F7. Potency, µM, for inactives: largest response in the series, negative = inhibition, actives largely listed as inhibitors. Biochemical Sfp PPTase activity, qHTS. 310,000 compounds, 3.5% hits;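 further: the enzyme is Sfp with the accession as filed and its product quenches rhodamine fluorescence; 0% = enzyme reaction without inhibitor and -100% = no enzyme wells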
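Fluorescence-quenching assay with 15 nM Sfp, 5 uM rhodamine-CoA and 12.5 uM BHQ-2-labelled ybbR peptide in pH 7.6 Hepes/MgCl2 buffer. Enzyme was pre-incubated with compound for 15 min at room temperature. Rate was taken from the 30-min fluorescence change (525/598 nm).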
PLK1 PBD inh – PLK1 (human) polo-box domain binding inhibition | P53350 | Plk1 PBD binding of FITC phosphopeptide, fluorescence polarization | Potency, µM, for the others: max response, negative = inhibition, hits mostly inhibitors | 360,000 compounds, 2.8% hits; further: series mostly up to about 57 µM; on the % scale 0 is the no-effect control and ±100 the full control effect; nearly all actives have a fitted effect of over 65% in size
G9a block – inhibitors of human histone lysine methyltransferase G9a; Q96KQ7; G9a H3K9 monomethylation, AlphaScreen, 2 h; Potency, µM (titrated, usually from 102 µM), inactives show at the top dose activity, negative = inhibition, actives largely listed as inhibitors; 350,000 compounds, 8.8% hits; AID 504332; further: on the % scale 0 is the no-effect control and ±100 the full control effect; nearly all actives have a fitted effect of over 75% in size
Target sequence (Q96KQ7 913-1193 limits assumed): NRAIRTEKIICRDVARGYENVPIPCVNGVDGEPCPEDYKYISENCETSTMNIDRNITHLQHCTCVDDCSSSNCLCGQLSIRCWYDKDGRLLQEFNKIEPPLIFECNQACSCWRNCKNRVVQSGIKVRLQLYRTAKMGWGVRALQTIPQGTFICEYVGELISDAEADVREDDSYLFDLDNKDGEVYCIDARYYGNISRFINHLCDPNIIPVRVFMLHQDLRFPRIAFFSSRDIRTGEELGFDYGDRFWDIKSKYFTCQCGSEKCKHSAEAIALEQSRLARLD
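G9a (20 nM) preincubated 15 min RT with compounds, then 500 nM biotinylated H3K9 peptide and 20 uM SAM added; 2 h RT reaction. Monomethyl-H3K9 product detected by AlphaScreen with anti-H3K9me1 antibody, streptavidin donor and anti-rabbit IgG acceptor beads.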
* = called active by the depositor; ? = inconclusive; · = not tested or not shown; [ ] = another dose, or the depositor's remark. The call rests on the fitted dose curve; in most records, active means well fitted curve in the direction sought with a large enough effect; inconclusive means small, poorly fitted or top-dose-only effect, or another doubt; inactive means no such curve, though single readings can be large; an effect the other way counts as inactive or inconclusive. Potency means the concentration at half of the fitted maximal effect.

SMILES	HP1b binding inh	JMJD2A Tudor inh	BAZ2B block	Sfp inh	PLK1 PBD inh	G9a block
O=c1[nH]c(CSc2cccc[n+]2[O-])nc2ccccc12	47%	-1%	-4%	45µM*	-10%	·
COc1ccc(CN2CCNC(=O)C2CC(=O)NCCc2nc(C)c3c(n2)CCC3)cc1C (configuration not stated)	31%	-15%	-26%	8%	0%	19%[59 µM]
CN1CCC(N(C)C(=S)NC(=O)C23CC4CC(CC(C4)C2)C3)CC1	-11%	-4%	10%	-11%	-26%	40µM*
CC(C)CN(CCCNC(=O)c1cc(-c2cccs2)nc2ccccc12)CC(C)C	43%	-5%	8%	·	·	8%[59 µM]
Cc1noc(C)c1C(=O)N1CCC[C@@]2(CCN(C(=O)Nc3ccccc3)C2)C1	·	·	·	6%	·	8%[12.7 µM]
CC(=O)Nc1ccc(S(=O)(=O)N(Cc2cccnc2)Cc2cc3ccccc3[nH]c2=O)cc1	29%	11%	-17%	3%	-10%	19%
COc1ccc(OC)c(NC(=O)COC(=O)CCC2CCCC2)c1	72%	9%	-1%	·	-3%	-4%[2.33 µM]
COc1ccc(N(C(C)C(=O)NCc2ccco2)S(C)(=O)=O)cc1 (configuration not stated)	36%	-15%	-30%	-18%	-7%	50µM*
COc1ccc(C2N(c3ccc(Cl)cc3)N=C(C(C)=O)N(C)N2C(C)=O)cc1 (configuration not stated)	-11%	?	?	-4%	-8%	28µM*
COc1ccccc1Oc1c(NS(=O)(=O)c2ccc(C(C)(C)C)cc2)nc(-c2ncccn2)nc1OCCO	·	·	·	56µM*	·	10%[12.7 µM]
COc1cccc(-n2c(C)cc(/C=C3/C(=N)N4C(=NC3=O)SN=C4S(C)(=O)=O)c2C)c1	-11%	?	56µM*	-4%	19µM*	45µM*
O=C(C[n+]1ccccc1)Nc1ccccc1Br	62%	2%	25µM*	5%	6%	0.32µM*
O=C(CNC(=O)c1ccc2c(c1)OCO2)N/N=C/c1cc(Br)ccc1O	13%	?	-9%	20%	-7%	79µM*
O=C(CCC1CCCN(C(=O)CC2=CCCCC2)C1)N1CCN(c2ccccn2)CC1 (configuration not stated)	-17%	14µM*	-3%	-1%	8.4µM*	14%
COc1cc(CNCc2cccc(OC)c2OC)cc(OC)c1	?	25µM*	50%	-1%	-1%	34%[0.501 µM]
O=c1ccc2cc(S(=O)(=O)NCc3ccc(Cl)cc3)ccc2[nH]1	8%	?	?	·	·	-42%[59 µM]
COc1ccc2c([N+](=O)[O-])c(Cl)[nH]c2c1	?	56µM*	79µM*	-12%	-26%	25µM*
CN(C)c1ccc(-n2cccc2)cc1	22µM*	20µM*	22µM*	-3%	-9%	40µM*
COc1ccc(Cl)cc1NC(=O)NCCN1CCCCC1	34%	-8%	-14%	22%	10%	?
COc1cc2c(cc1OC)C(c1ccc(-c3cc(Cl)ccc3Cl)o1)=NCC2	5%	?	?	?	0%	?
CCOC(=O)C1CCN(C2=C(NS(=O)(=O)c3ccc(Br)cc3)C(=O)c3ccccc3C2=O)CC1	7.1µM*	7.9µM*	5.6µM*	15%	?	8.9µM*
COc1ccc(N(C(C)C(=O)N/N=C/c2ccc(OC)c(OC)c2)S(C)(=O)=O)cc1 (configuration not stated)	-18%	-18%	8%	4%	30µM*	-36%
Cc1nc(SCc2ccc(Cl)c(Cl)c2)n[nH]1	34%	-10%	1%	13%	-5%	16%
Cc1cccc2sc(N(CCCN(C)C)C(=O)COc3ccc(Cl)cc3)nc12	10%	-26%	·	?	-2%	50µM*
Cc1ccccc1NC(=O)c1c(C)oc2ccc(O)c(CN3CCCCCC3)c12	-27%	-26%	-10%	·	·	-20%[59 µM]
SMILES	HP1b binding inh	JMJD2A Tudor inh	BAZ2B block	Sfp inh	PLK1 PBD inh	G9a block
O=C(CCSc1ccc(Cl)cc1)NCc1ccccn1	37%	1%	-16%	21%	-19%	1%
O=C(Nc1ccccc1-c1ccccc1)c1ccccc1	40%	21%	4%	-4%	2%	·
Cc1nc2ccn(Cc3ccco3)c(=O)c2cc1C(=O)N1CCN(c2ccccc2F)CC1	22%	-19%	-21%	·	·	-4%[59 µM]
CCOc1cc(/C=C\c2nc(O)c([N+](=O)[O-])c(=O)[nH]2)ccc1OC(C)C	25%	-18%	-3%	-4%	-9%	?
COc1ccc(CNC(=O)CN2CCN(S(=O)(=O)c3cc(Br)ccc3Br)CC2)cc1OC	6%	-27%	-4%	·	0%	50µM*
O=C(N/N=C/c1ccc(N2CCOCC2)o1)c1ccccc1[N+](=O)[O-]	-3%	?	-1%	16µM*	1%	?
CCc1ccc(C(C)NC(=O)COC(=O)c2ccc(-n3cnnn3)cc2)cc1 (configuration not stated)	13%	-23%	·	·	-11%	·
Nc1ccc(S(=O)(=O)Nc2nccs2)cc1N=Nc1ccccc1[N+](=O)[O-]	40µM*	40µM*	·	·	30µM*	·
COC(=O)[C@]1(C)N[C@H](CN(C)S(=O)(=O)c2ccc(C(C)(C)C)cc2)[C@@H]2C(=O)N(C)C(=O)[C@@H]21	55%	-13%	·	·	-4%	·
Cc1cc(C)nc(NC(=O)CSc2nn(-c3ccccc3)c(=S)s2)n1	12%	?	79µM*	-6%	-17%	?
NN1C(=O)/C(=C2/Sc3ccccc3N2CCCS(=O)(=O)O)SC1=S	-23%	?	79µM*	-16%	-28%	40µM*
Nc1nc(-c2ccc3c(c2)CCCC3)c(CC(=O)O)s1	22%	-20%	-5%	-15%	-26%	50µM*
Cc1ccc(OCCOc2cccc(Br)c2)c([N+](=O)[O-])n1	20%	-2%	-1%	-12%	-4%	-13%[59 µM]
CCC(C(=O)NCc1cccs1)n1nc(C)n2c(cc3occc32)c1=O (configuration not stated)	27%	-7%	-36%	1%	-11%	·
COc1ccc([N+](=O)[O-])cc1C(=O)C(=O)c1ccccc1	18%	-29%	-6%	-2%	-18%	·
CC1=NN(c2ccccc2)C(=O)/C1=C\C=C1/N(C)c2ccccc2C1(C)C	?	32µM*	10µM*	-18%	25%	11µM*
COc1ccc(C2C(=O)N(C3CCCCCC3)CC(=O)N2Cc2ccccc2)cc1 (configuration not stated)	42%	-20%	1%	·	·	-8%[59 µM]
COC(=O)c1c(NC(=O)c2ccccc2)sc(C(N)=O)c1C	25%	17%	-5%	11%	5%	1%
O=C(NC(=S)Nc1ccc(N2CCCCC2)cc1)c1ccc2c(c1)OCCO2	?	?	10µM*	-20%	-1%	?
O=C(Nc1ccc(OC(F)F)cc1)c1cc[n+]([O-])cc1	1%	-7%	-15%	22%	-8%	-8%
